Experiment [1] concerns Plasmodium falciparum Sir2 (PF13_0152, Sir2A). In words: pfSir2 binders on small-molecule microarrays, primary screen, biochemical, small-molecule microarray, 635 nm fluorescence (AID 1098).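 Note: score merges spot fluorescence intensity with its signal-to-noise ratio.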 Particulars: small-molecule microarray binding, fluorescence 635 nm; higher = more signal.
A short description of experiment [2]: small-molecule microarray binders of probe aDKK1, primary screen, biochemical, biotinylated probe, 635/667 nm fluorescence (AID 1099).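 Note: score merges 667nm spot fluorescence with signal to noise across triplicate slides.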 Particulars: higher = more signal.
A short description of experiment [3]: small-molecule microarray binders of probe aCHRDL2, primary screen, biochemical, biotinylated probe, 635/667 nm fluorescence (AID 1100). The conditions noted are these: higher = more signal.
A short description of experiment [4]: splicing luciferase reporter signal modulators, primary screen, spliceosome inhibition project, cell-based, HEK293, splice +/- reporter (AID 1101).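 Note: HEK293 cells carrying a splicing-competent luciferase reporter gene; test concentration not given here.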 The conditions noted are these: luminescence, 24 h, higher = more signal, called active from +8 up or from −8 down. (A reporter such as luciferase makes a cellular process visible.)
Experiment [5] deals with Fibroblast growth factor 10 (Homo sapiens) (UniProt O15520). In words: FGF10 binders on small-molecule microarrays, primary screen, biochemical, small-molecule microarray, 635 nm fluorescence (AID 1102). Particulars: FGF10 binding, fluorescence 635 nm, higher = more signal.
Fibroblast growth factor 10 (Homo sapiens), sequence (O15520 whole entry, looked up): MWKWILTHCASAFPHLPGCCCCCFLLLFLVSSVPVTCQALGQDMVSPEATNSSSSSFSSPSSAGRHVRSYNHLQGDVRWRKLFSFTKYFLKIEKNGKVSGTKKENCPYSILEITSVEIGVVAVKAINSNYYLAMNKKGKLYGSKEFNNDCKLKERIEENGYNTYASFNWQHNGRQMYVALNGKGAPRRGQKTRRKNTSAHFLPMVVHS
The test system of experiment [6] is glycogen synthase kinase-3 (GSK3A per assay name; protocol says GSK3B). In words: GSK3 binders on small-molecule microarrays, primary screen, biochemical, small-molecule microarray, 635 nm fluorescence, GSK3A (AID 1103). Note: the record names both GSK3A and GSK3B. Particulars: small-molecule microarray binding, fluorescence 635 nm; higher = more signal.
For experiment [7], the target named is Epidermal growth factor receptor (Homo sapiens) (UniProt P00533). Description: EGFR binders on small-molecule microarrays, primary screen, biochemical, small-molecule microarray, 635 nm fluorescence (AID 1104).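 Note: score merges 667 nm emission intensity with spot signal to noise over triplicate slides.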 Particulars: EGFR binding, higher = more signal.
Epidermal growth factor receptor (Homo sapiens), sequence (P00533 whole entry, looked up): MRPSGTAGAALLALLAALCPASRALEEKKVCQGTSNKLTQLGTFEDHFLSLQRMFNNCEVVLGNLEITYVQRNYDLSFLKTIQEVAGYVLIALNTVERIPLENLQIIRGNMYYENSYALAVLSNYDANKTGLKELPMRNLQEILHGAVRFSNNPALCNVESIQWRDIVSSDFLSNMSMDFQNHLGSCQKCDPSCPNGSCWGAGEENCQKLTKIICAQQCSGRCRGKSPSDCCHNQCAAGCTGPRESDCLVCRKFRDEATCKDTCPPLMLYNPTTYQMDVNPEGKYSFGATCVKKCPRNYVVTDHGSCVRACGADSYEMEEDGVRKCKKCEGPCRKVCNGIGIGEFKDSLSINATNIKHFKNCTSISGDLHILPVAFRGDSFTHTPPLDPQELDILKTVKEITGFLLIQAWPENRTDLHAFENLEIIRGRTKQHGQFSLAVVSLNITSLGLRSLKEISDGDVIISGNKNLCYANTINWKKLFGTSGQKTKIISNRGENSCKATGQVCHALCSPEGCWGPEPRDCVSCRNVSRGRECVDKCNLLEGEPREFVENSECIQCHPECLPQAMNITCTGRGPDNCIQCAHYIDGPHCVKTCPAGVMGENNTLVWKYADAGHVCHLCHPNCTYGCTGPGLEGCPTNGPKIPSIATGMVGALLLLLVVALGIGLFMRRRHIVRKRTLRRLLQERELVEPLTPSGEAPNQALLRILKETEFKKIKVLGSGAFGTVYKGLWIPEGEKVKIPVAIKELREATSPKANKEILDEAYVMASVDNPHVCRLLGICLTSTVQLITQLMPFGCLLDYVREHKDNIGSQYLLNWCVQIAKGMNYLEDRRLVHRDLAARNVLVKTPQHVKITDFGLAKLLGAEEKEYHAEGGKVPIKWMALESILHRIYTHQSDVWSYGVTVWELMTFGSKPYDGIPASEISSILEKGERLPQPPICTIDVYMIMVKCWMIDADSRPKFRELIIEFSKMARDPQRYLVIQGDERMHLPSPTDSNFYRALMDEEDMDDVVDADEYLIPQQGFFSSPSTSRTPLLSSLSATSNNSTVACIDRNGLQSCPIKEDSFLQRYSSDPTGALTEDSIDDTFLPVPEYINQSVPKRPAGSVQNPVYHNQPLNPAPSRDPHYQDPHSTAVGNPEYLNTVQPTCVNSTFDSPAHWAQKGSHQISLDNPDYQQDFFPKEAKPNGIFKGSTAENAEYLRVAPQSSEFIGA
Experiment [8] has as its target Follistatin-related protein 3 (Homo sapiens) (UniProt O95633). Description: FSTL3 binders on small-molecule microarrays, primary screen, biochemical, small-molecule microarray, 635 nm fluorescence (AID 1105).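 Note: score merges emission near 667 nm and signal to noise per printed spot across three slides.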 The conditions noted are these: FSTL3 binding, higher = more signal.
In experiment [9] the target is Dickkopf-related protein 1 (Homo sapiens) (UniProt O94907). In words: DKK1 binders on small-molecule microarrays, primary screen, biochemical, small-molecule microarray, 635 nm fluorescence scan (AID 1106).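 Note: score merges emission near 667 nm with signal to noise over three replicate slides.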 The conditions noted are these: DKK1 binding, higher = more signal.
Dickkopf-related protein 1 (Homo sapiens), sequence (O94907 whole entry, looked up): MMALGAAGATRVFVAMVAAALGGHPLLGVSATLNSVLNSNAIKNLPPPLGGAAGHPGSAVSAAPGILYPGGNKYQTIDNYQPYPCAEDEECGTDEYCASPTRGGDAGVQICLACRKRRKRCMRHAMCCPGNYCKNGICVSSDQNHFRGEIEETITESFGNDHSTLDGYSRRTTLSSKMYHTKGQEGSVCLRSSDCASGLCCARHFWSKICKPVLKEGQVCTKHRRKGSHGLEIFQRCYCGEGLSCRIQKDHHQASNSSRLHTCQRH
The test system of experiment [10] is Inhibin beta A chain (activin A). Description: INHBA (activin A) binders on microarrays, primary screen, biochemical, small-molecule microarray, 635 nm fluorescence scan (AID 1107).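 Note: mouse activin A protein probed at 4.33 µg/mL on printed slides; score merges bound-protein fluorescence near 667 nm with spot signal-to-noise.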 The conditions noted are these: small-molecule microarray binding, higher = more signal.
For experiment [11], the system named is Human papillomavirus type 1a protein E7 (residues 44-93). In words: HPV1a E7 fragment binders on microarrays, primary screen, biochemical, small-molecule microarray, residues 44-93, 635 nm fluorescence (AID 1108).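 Note: E7 fragment applied at 1 µg/mL in TBST for 1 h at 4 C; score combines spot fluorescence with its signal to noise ratio.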 Particulars: small-molecule microarray binding, fluorescence 635 nm; higher = more signal.
Experiment [12] in a line: modulators of HCV replicon luciferase signal, primary screen, HCV replication inhibitor project, Huh7 cells, luciferase reporter (AID 1109).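 Note: huh7 hepatoma cells harbouring a luciferase neomycin HCV replicon reporter; luciferase luminescence as measure of HCV replicon replication; test concentration not given here.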 The conditions noted are these: 48 h, higher = more signal. In general terms: Replicon systems follow genome replication, usually without infectious particles.
Experiment [13] deals with Left-right determination factor 2 (Homo sapiens) (UniProt O00292). Description: LEFTY2 binders on small-molecule microarrays, primary screen, biochemical, small-molecule microarray, 635 nm fluorescence scan (AID 1110). The conditions noted are these: LEFTY2 binding, higher = more signal.
Left-right determination factor 2 (Homo sapiens), sequence (O00292 whole entry, looked up): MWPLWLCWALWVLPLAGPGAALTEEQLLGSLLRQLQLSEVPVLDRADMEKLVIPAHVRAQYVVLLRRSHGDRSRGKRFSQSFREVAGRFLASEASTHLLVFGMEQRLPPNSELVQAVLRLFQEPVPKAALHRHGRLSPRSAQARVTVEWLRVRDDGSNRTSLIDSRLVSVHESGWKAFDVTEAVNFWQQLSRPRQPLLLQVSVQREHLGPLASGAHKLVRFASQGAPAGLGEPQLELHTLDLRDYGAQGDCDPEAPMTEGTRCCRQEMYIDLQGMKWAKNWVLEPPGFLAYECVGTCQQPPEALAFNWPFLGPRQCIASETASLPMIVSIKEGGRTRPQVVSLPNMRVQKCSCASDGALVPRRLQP
Experiment [14] deals with Calmodulin-1 (Homo sapiens) (UniProt P0DP23). In words: CALM1 binders on microarrays, EGTA buffer, profiling panel, biochemical, small-molecule microarray, Cy5-labelled CALM1 (AID 1111).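 Note: labelled calmodulin applied in Tris saline Tween buffer holding calcium plus EGTA and DTT.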 The conditions noted are these: Cy5-CALM1 binding fluorescence, higher = more signal.
The target is the same in experiment [15]. In words: calcium-bound CALM1 binders on microarrays, profiling panel, artefact control for SMM control-protein annotation, biochemical, small-molecule microarray, Cy5-labelled CALM1, plus calcium (AID 1112).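 Note: score merges spot fluorescence with signal to noise from triplicate slides.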 Particulars: Cy5-CALM1 binding fluorescence, higher = more signal.
Experiment [16] is described as follows: small-molecule microarray binders of probe aWnt5a, primary screen, biochemical, biotinylated probe, 635/667 nm fluorescence (AID 1113).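 Note: score merges 667 nm fluorescence intensity with signal-to-noise per printed feature.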 The conditions noted are these: higher = more signal.
Experiment [17] can be described thus: small-molecule microarray binders of probe aShh, primary screen, biochemical, biotinylated probe, 635/667 nm fluorescence (AID 1114).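 Note: probe is biotin-labelled aShh protein from a stem cell growth factor screen; measures binding of labelled protein to compounds printed on the slide; score merges feature fluorescence at 667 nm with signal-to-noise.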 The conditions noted are these: higher = more signal.
A short description of experiment [18]: small-molecule microarray binders of probe aNog, primary screen, biochemical, biotinylated probe, 635/667 nm fluorescence (AID 1115).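 Note: probe is biotinylated aNog protein used at 0.15 µg/mL for 1 h at 4 C; z-score combines 667 nm fluorescence of each spot with its signal to noise.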 Particulars: higher = more signal.
For experiment [19], the target named is Torsin-1A-interacting protein 1 (Homo sapiens) (UniProt Q5JTV8). Description: LAP1 binders from COS7 cell lysate, primary screen, small-molecule microarray, 635/667 nm fluorescence (AID 1116). Particulars: COS7-hLAP1 lysate binding, 635 nm fluorescence, higher = more signal.
Torsin-1A-interacting protein 1 (Homo sapiens), sequence (Q5JTV8 whole entry, looked up): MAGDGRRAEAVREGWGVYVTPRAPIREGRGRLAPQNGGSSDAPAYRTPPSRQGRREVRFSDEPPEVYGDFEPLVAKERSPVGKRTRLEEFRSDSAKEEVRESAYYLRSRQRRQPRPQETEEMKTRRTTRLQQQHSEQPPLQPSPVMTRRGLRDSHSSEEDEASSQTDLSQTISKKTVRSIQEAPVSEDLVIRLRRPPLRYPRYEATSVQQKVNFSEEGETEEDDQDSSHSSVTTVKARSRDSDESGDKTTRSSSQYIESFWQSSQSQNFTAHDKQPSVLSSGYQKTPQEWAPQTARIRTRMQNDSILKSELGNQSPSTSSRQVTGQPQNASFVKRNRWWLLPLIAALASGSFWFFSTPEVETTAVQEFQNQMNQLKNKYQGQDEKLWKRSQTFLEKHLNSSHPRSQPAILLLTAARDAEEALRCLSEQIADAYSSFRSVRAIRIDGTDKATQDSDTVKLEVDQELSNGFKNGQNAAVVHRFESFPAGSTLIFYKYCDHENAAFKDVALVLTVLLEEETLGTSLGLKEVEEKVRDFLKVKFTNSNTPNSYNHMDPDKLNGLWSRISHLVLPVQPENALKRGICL
For experiment [20], the target named is Alpha-bungarotoxin (Bungarus multicinctus) (UniProt P60615). In words: alpha-bungarotoxin binders on microarray, profiling panel, artefact control for SMM control protein annotation, biochemical, small-molecule microarray, Alexa647 label, 635/667 nm fluorescence (AID 1117). The conditions noted are these: alpha-BTX-A647 binding fluorescence, higher = more signal.
Alpha-bungarotoxin (Bungarus multicinctus), sequence (P60615 whole entry, looked up): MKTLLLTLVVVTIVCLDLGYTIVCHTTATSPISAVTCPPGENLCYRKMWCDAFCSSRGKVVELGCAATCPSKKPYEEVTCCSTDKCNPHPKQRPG

The source made the active and inactive calls.

Follistatin-related protein 3 (Homo sapiens), sequence (O95633 whole entry, looked up): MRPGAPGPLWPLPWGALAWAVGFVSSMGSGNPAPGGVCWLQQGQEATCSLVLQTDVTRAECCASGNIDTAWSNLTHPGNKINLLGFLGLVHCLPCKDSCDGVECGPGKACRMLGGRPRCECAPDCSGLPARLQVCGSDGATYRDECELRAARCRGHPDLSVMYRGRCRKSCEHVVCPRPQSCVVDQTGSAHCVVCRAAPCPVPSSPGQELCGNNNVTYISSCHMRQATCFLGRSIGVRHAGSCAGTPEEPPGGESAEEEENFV

With `CCCCCCc1nc(Cc2cc(OC)c(OC)c(OC)c2)c(C)c2c1[Si](C(C)C)(C(C)C)OC2`, the composite z-score in [1] was 0.197; in experiment [2] it was -0.1; in experiment [3], -0.35; in [5], 0.261; in experiment [6] it was 0.104; in experiment [7], -0.0718. In addition, the composite z-score in [8] was 0.237; in [9], 0.163; in experiment [10], 0.987; in experiment [11], 0.495; in experiment [13], 0.0746; in experiment [14] it was -0.0235. For the same molecule, the composite z-score in experiment [15] is -0.128; in [16], -0.0721; in [17] it was 0.14; in experiment [18], -0.0587; in experiment [19], 0.18; in experiment [20], -0.101. Besides, the z-score in experiment [4] is -2.3 (inactive); in experiment [12], -0.715.

Turning to `COC(=O)C1=CC(CCCO)=CC(c2ccc(CN3CCCC3)cc2)N(C)C=C1C(=O)OC` (stereo not given), the composite z-score in experiment [1] is 1.65; in experiment [2] it was 0.629; in [3] it was 0.549; in experiment [5], 0.883; in experiment [6] it was -0.302; in experiment [7], -0.138. The composite z-score is 0.345 in experiment [8]; -0.36 in [9]; 0.861 in experiment [10]; 1.3 in experiment [11]; 0.0465 in [13]; 1 in [14]. The composite z-score in experiment [15] came to 0.316; in [16], 0.002; in experiment [17], 0.582; in [18], 0.776; in experiment [19], 1.66; in [20], 0.57. Moreover, the z-score in [4] was 0.657 (inactive); in experiment [12], -0.979.

As to `COc1cccc(C)c1NC(=O)O[C@H]1[C@H](OC(=O)Nc2ccccc2-c2ccccc2)[C@@H](OC(=O)Nc2ccccc2-c2ccccc2)[C@@H](OC)O[C@@H]1CO`, the composite z-score in experiment [1] was 1.3; in [2] it was 0.629; in [3], 0.573; in experiment [5] it was 1.4; in experiment [6], 1.1; in [7] it was 0.316. The composite z-score in [8] worked out at 1.43; in experiment [9], 0.244; in experiment [10] it was 0.601; in experiment [11] it was 1.52; in experiment [13], 0.49; in experiment [14], 1.75. Besides, the composite z-score in experiment [15] is -0.136; in experiment [16], -0.0325; in experiment [17] it was -0.0211; in experiment [18], 1.08; in experiment [19], 0.809; in experiment [20] it was 0.949. Moreover, the z-score is 0.152 (inactive) in experiment [4] and -3.72 in experiment [12].

As to `CC1(C)OB(/C=C\CC(OC(=O)c2ccncc2)c2ccccc2)OC1(C)C` (stereo not given), the composite z-score is 0.398 in experiment [1]; 1.17 in [2]; 1.47 in experiment [3]; -0.951 in experiment [5]; -0.131 in experiment [6]; -1.31 in experiment [7]. In addition, the composite z-score in experiment [8] is -0.0031; in experiment [9] it was -1.26; in [10], 1.75; in experiment [11], 0.0565; in experiment [13], -1.46; in experiment [14], -2.58. In addition, the composite z-score in experiment [15] was -2.34; in experiment [16] it was -0.124; in experiment [17], 0.0469; in experiment [18], -0.76; in experiment [19], 0.161; in [20], -0.778. In addition, the values for the z-score in experiment [4] and in experiment [12] were 0.639 (inactive) and -0.382, respectively.

As for `O=C1C2C=CC(C(O)C3CCCCC3)N(Nc3ccccc3F)C2C(=O)N1c1ccccc1` (stereo not given), the composite z-score in [1] stood at 1.12; in experiment [2] it was 1.15; in experiment [3], 0.95; in experiment [5], 0.873; in experiment [6], 1.29; in experiment [7] it was 0.157. Besides, the composite z-score in experiment [8] is 1.08; in experiment [9], -0.498; in experiment [10] it was 1.1; in [11], 1.45; in experiment [13] it was 0.135; in experiment [14], 2.06. Besides, the composite z-score in experiment [15] was 1; in [16], 0.0993; in experiment [17] it was -0.0054; in experiment [18], -0.0116; in experiment [19] it was 1.27; in experiment [20], 2.4. In addition, the values for the z-score in experiment [4] and in [12] were -0.505 (inactive) and -1.49, respectively.

With `CN(C)CCCC[C@@H]1NC(=O)[C@H]2C[C@@H](C(=O)NCCCCCCNC(=O)CS)[C@@H](c3cccc(OCCO)c3)N2C1=O`, the composite z-score was 0.872 in experiment [1]; 0.094 in [2]; 0.366 in experiment [3]; 0.124 in [5]; 0.846 in [6]; -0.166 in experiment [7]. Further, the composite z-score in experiment [8] is -0.606; in experiment [9] it was 0.156; in experiment [10], -0.364; in [11], 0.521; in experiment [13], -0.17; in experiment [14], -0.0373. The composite z-score is -0.323 in experiment [15]; -0.113 in experiment [16]; -0.0709 in experiment [17]; -0.429 in experiment [18]; 0.358 in experiment [19]; 0.539 in experiment [20]. In addition, the z-score in experiment [4] was 0.624 (inactive); in experiment [12], 0.0145.

These data come from PubChem BioAssay.
